According to PubChem BioAssay AID651815 (National Center for Advancing Translational Sciences (NCATS), 2012):
The whole screen tested about 2,100 compounds, of which about 1,100 (52%) were called active. Inconclusive results (about 29%) are left out. The call rests on the fitted dose curve; in most records, active means well fitted inhibition curve with a large enough effect; inconclusive means small, poorly fitted or top-dose-only effect; inactive means no such curve, though single readings can be large or run the other way. The set was probably picked from earlier hits. The list shows a part of the results.

target: DNA dC->dU-editing enzyme APOBEC-3F (Homo sapiens) (UniProt Q8IUX4); experiment: qHTS for inhibitors of Vif-A3F interactions: Cherry picks counterscreen; settings: HeLa A3F-eYFP/Vif cells, eYFP fluorescence, 24 h; series mostly up to 46.1 µM; further: nearly all actives have a fitted effect of over 65% in size
Sequence (Q8IUX4 whole entry, looked up): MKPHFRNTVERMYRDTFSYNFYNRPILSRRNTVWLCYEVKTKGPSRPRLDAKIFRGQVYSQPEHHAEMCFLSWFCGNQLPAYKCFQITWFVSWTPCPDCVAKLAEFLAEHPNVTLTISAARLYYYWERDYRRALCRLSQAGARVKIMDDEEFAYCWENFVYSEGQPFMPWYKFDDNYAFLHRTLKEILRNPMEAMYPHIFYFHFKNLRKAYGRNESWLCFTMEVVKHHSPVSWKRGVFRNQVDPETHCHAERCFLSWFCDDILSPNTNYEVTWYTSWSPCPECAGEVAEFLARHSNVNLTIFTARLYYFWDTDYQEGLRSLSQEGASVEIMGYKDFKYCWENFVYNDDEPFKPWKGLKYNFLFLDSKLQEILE
Outline: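 HeLa cells stably expressing A3F-eYFP and Vif, cultured overnight, then treated 24 h at 37 degrees C with compounds at several concentrations; yellow fluorescence (488 nm Ex/500-530 nm Em) imaged on Acumen; MG132 positive control.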
Potency means the concentration at half of the fitted maximal effect.

Compound	Potency
CCN(CC)c1cc(C)c(/C=C/c2ccnc3ccccc23)cc1C	20.6 µM (active)
CCN(CC)C(=O)c1ccc(/C=C/c2c[nH]c3ccccc23)[n+](C)c1	16.4 µM (active)
COc1ccc(NC(=O)CSc2nc3c(oc4ccccc43)c(=O)n2Cc2ccco2)cc1Cl	18.4 µM (active)
Cc1ccc2nc(SCC(=O)Nc3ccc4sc(C)nc4c3)c(C#N)cc2c1	16.4 µM (active)
Cc1ccccc1C1CC(c2cccs2)=NN1S(C)(=O)=O (stereo not given)	inactive
COc1cc(/C=C2\C(=N)N3N=C(S(C)(=O)=O)SC3=NC2=O)ccc1OC(=O)c1ccco1	inactive
N#CCSc1ccccc1NC(=O)CN1C(=O)C2CC=CCC2C1=O (stereo not given)	14 µM (active)
C=CCN1C(=O)/C(=C/c2ccc(O)c(OC)c2)S/C1=N/c1nccs1	inactive
Cc1cc(C)nc(Nc2nc(C(N)Cc3ccccc3)cs2)n1 (stereo not given)	14 µM (active)
CN(C)c1ccc(/C=C2\Cc3ccccc3C2=O)cc1	2.91 µM (active)
c1ccc2c(c1)nc(NCC1CCCO1)c1nnnn12 (stereo not given)	18.4 µM (active)
CCCCn1c(N)c(N(Cc2ccccc2OC)C(=O)c2ccc([N+](=O)[O-])s2)c(=O)[nH]c1=O	inactive
O=C(N/N=C/c1ccsc1)c1cc(-c2cccs2)nc2ccccc12	15.8 µM (active)
C/C(=N/NC(N)=S)c1ccc(Br)s1	inactive
Oc1sc(C=Nc2ccccc2)c2ccccc12	23.1 µM (active)
COc1ccc(-n2cc3c(-c4cccc(Br)c4)nnc(C)c3n2)cc1	inactive
O=C(NCc1ccc2c(c1)OCO2)c1cc([N+](=O)[O-])ccc1N1CCOCC1	4.98 µM (active)
Cc1nc(CSc2nsc(/C=C/N(C)C)c2C#N)cs1	inactive
C=C(C)CNC(=S)NNC(=O)c1ccco1	inactive
COc1cc2cc(-c3ccc(OC)c(OC)c3C)nc(N)c2cc1OC	1.77 µM (active)
COc1cc(N(C)C)c(OC)cc1/C=C/c1ccnc2ccccc12	23.1 µM (active)
O=[N+]([O-])c1ccccc1S(=O)(=O)Nc1ccc(-c2ccc(N3CCOCC3)nn2)cc1	inactive
CN(C)c1ccc(/C=C/c2ccnc3ccccc23)cc1O	18.4 µM (active)
CC(=O)Nc1cccc(-c2ccnc3c2CC(C)(C(=O)NCc2cccs2)O3)c1 (stereo not given)	4.44 µM (active)

Compound	Potency
COc1cc(C2Sc3ccccc3NC3=C2C(=O)OC3)cc(OC)c1OC (stereo not given)	17.7 µM (active)
Cc1ccc(C2=NN(C(=O)c3cccs3)C(c3ccccc3O)C2)cc1 (stereo not given)	inactive
CCN(CC)c1ccc(/C=c2/sc3nnc(-c4ccccc4C)n3c2=O)cc1	16.4 µM (active)
O=C1S/C(=C/c2ccc(N3CCOCC3)o2)C(=O)N1Cc1ccc(F)cc1	5.59 µM (active)
CCNC(=S)N/N=C(\C)c1ccc(N2CCOCC2)cc1	inactive
CS(=O)(=O)Nc1ccc(C2=NN(S(C)(=O)=O)C(c3ccc4nccnc4c3)C2)cc1 (stereo not given)	inactive
Cc1ccc(NC(=O)Cc2ccc(-n3cccc3)cc2)c(C)c1	inactive
CC(Nc1oc(-c2ccc(COc3ccccc3)o2)nc1C#N)c1ccccc1 (stereo not given)	inactive
N#CC1=C(N)Oc2cc(N)ccc2C1c1ccc(F)cc1F (stereo not given)	20.6 µM (active)
CC1=CN2C(=N)/C(=C/c3ccc([N+](=O)[O-])o3)C(=O)N=C2S1	14 µM (active)
CC(C)(C)NC(=S)N/N=C\c1ccc(-c2ccc([N+](=O)[O-])cc2)o1	18.4 µM (active)
O=C(CSc1nc2ccc(Nc3nc(N4CCOCC4)nc(N4CCOCC4)n3)cc2s1)Nc1ccccc1F	20.6 µM (active)
Cc1c(=O)n(OCc2ccc(Cl)cc2)c2ccccc2[n+]1[O-]	inactive
N#C/C(=C/c1ccc(N2CCCCCC2)o1)c1ccc(Cl)cc1	3.66 µM (active)
Cc1ccc(S(=O)(=O)Nc2nc3ccccc3nc2Nc2cccc(S(=O)(=O)N3CCCC3)c2)cc1	3.26 µM (active)
CCOc1ccccc1NC(=O)Cn1nnc(C(=O)NCc2cccs2)c1N	1.46 µM (active)
COc1ccc(C2=CC(c3ccc(N(C)C)cc3)n3nnnc3N2)cc1 (stereo not given)	16.4 µM (active)
Oc1cccc(Nc2nc(O)c(/C=C3\C=Nc4ccccc43)s2)c1	20.6 µM (active)
Nc1c(C(=O)N/N=C/c2cccnc2)oc2nc(-c3ccccc3)cc(-c3ccco3)c12	4.11 µM (active)
CCOc1ccc(N(C)c2ccc(/C=C3/SC(=S)NC3=O)cc2)cc1	15.8 µM (active)
O=S(=O)(Nc1nc2ccccc2nc1Nc1cccc(S(=O)(=O)N2CCCCC2)c1)c1ccccc1	18.4 µM (active)
CC(C)OC(=O)c1cc(C(=O)c2cc(F)ccc2O)coc1=N	20.6 µM (active)
CCOc1cc(/C=C2\CCC/C(=C\c3cc(Cl)c(O)c(OCC)c3)C2=O)cc(Cl)c1O	12.5 µM (active)
N#C/C(=C/c1cccs1)c1ccccn1	15.8 µM (active)

Compound	Potency
C/C(=N\NC(=S)NC(C)C)c1ccc(C(C)(C)C)cc1	inactive
COCCCN(C(C)=O)c1nc(-c2ccc(OC)cc2)cs1	17.7 µM (active)
CCCSc1ncc(Cl)c(C(=O)Nc2sc3c(c2C(N)=O)CCCC3)n1	18.4 µM (active)
CCCN1C=CC(=CC=C(C#N)C#N)C=C1	17.7 µM (active)
CC(C)CC(=O)NC(=S)N(Cc1ccccc1)Cc1ccccc1	inactive
CCCOc1ccc(N)cc1N	inactive
COc1ccc(/C=c2\s/c(=C/C(=O)c3ccc(C)cc3)[nH]c2=O)c(OC)c1	18.4 µM (active)
CCOC(=O)c1cc(-c2ccccc2)sc1NC(=S)Nc1cc(C)ccn1	18.4 µM (active)
CC(=O)c1sc(N/N=C\c2c(O)ccc3ccccc23)nc1C	14 µM (active)
c1ccc(-c2cnn3c(-c4ccccc4)c(-c4ccccc4)nc3n2)cc1	0.461 µM (active)
N#CC1=C(N)Oc2cc(N)ccc2C1C1CC=CCC1 (stereo not given)	5.59 µM (active)
Cc1ccc(C(=O)CSC2=C(C#N)C(c3ccco3)C3=C(CCCC3=O)N2)cc1 (stereo not given)	9.94 µM (active)
CN1/C(=C\C=C2/SC(=S)N(CC(=O)O)C2=O)C(C)(C)c2ccccc21	inactive
CN(C)c1ccc(/C=C/c2cc(/C=C/c3ccc(N(C)C)cc3)c3ccccc3n2)cc1	5.17 µM (active)
COc1cnc(-c2ccccn2)nc1Oc1ccc(F)cc1F	inactive
Cc1ccc(C2NC(=O)c3ccccc3N2)s1 (stereo not given)	17.7 µM (active)
CCn1c(SCC(=O)Nc2cccc(O)c2)nc2c1c(=O)n(C)c(=O)n2C	inactive
N#CC1=C2SCC(O)(c3ccccc3)N2C(=O)CC1c1ccccc1 (stereo not given)	4.98 µM (active)
CCOCCC(=O)Nc1ccc2c(c1)c(=O)n(C)n2C/C=C/c1ccccc1	15.8 µM (active)
CCOC(=O)c1c(NC(=O)CSc2nc3ccc(OC)cc3[nH]2)sc2c1CC(C)(C)NC2(C)C	inactive
Cc1cc(C)c2nc(SCC(=O)N3CC(=O)Nc4ccccc43)c(C#N)cc2c1	3.14 µM (active)
COc1cccc(Cn2c(-c3nonc3NC(C)=O)nc3ccccc32)c1	9.2 µM (active)
Cc1ccc(NC(=O)c2ccc(NCC3CCCO3)c([N+](=O)[O-])c2)cc1Cl (stereo not given)	20.6 µM (active)
COc1ccccc1N=C(C)C1=C(O)CC(c2ccccc2)CC1=O (stereo not given)	0.994 µM (active)

Compound	Potency
O=C1N/C(=N\N=C\c2ccco2)SC1Cc1ccccc1[N+](=O)[O-] (stereo not given)	inactive
O=C(c1ccccc1)C1C(=O)c2ccccc2C1=O	inactive
COc1ccc(OC)c(NC(=O)c2cc(-c3cc(C)cc(C)c3O)n[nH]2)c1	inactive
COc1ccccc1CCC(=O)Nc1ccc2c(c1)c(=O)n(C)n2Cc1ccc(F)cc1	15.8 µM (active)
Cc1cccc(N2CCN(C(=O)c3ccncc3)CC2)c1C	9.94 µM (active)
CN1C(=O)C(O)(C2COC(C)(C)CC2=O)c2cc(Br)ccc21 (stereo not given)	inactive
CCN(CC)c1nc2cc(OC)ccc2cc1C#N	inactive
CCOC(=O)N1CCN(c2c(NCc3ccc(F)cc3)c(=O)c2=O)CC1	17.7 µM (active)
NC(=S)N/N=C/c1cccc(O)c1O	inactive
CCN(CC)C(=O)Cn1c(C)c(/C=C/c2cc[n+](C)cc2)c2ccccc21	7.9 µM (active)
CCCCCCc1cc2cc(-c3nnc(-c4ccccc4O)o3)c(=O)oc2cc1O	inactive
c1ccc2c(c1)Cc1cc3ccccc3nc1-2	9.2 µM (active)
N#Cc1ccc(/C=C\c2nccc3c2[nH]c2ccccc23)cc1	15.8 µM (active)
COc1ccc(C(=O)N/N=C/c2ccccc2OC(=O)c2ccccc2)cc1	3.96 µM (active)
CCOc1ccc(CN2C(=O)c3ccccc3Sc3ccc(C(=O)O)cc32)cc1	7.31 µM (active)
Cc1cc2nc3s/c(=C/c4ccc(-c5ccccc5C(=O)O)o4)c(=O)n3c2cc1C	11.6 µM (active)
COc1cccc(C(=O)N/N=C/C(Br)=C/c2ccccc2)c1	2.8 µM (active)
CC(=O)c1c(C)[nH]c(C(=O)Nc2ccc(Cl)cc2F)c1C	inactive
C=CCn1cc(/C=C/c2cc[n+](C)cc2)c2ccccc21	0.198 µM (active)
C/C(=N/N=C(\C)c1ccccc1O)c1ccccc1O	18.4 µM (active)
COc1ccccc1N1CCN(C(=O)c2cc(=O)c3cc(C)cc(C)c3o2)CC1	0.125 µM (active)
COCCN(CCOC)Cc1c(O)ccc2c1O/C(=C\c1ccc(C)o1)C2=O	inactive
COc1ccc2o/c(=N/NC(=O)c3cccs3)c(C(N)=O)cc2c1	7.04 µM (active)
